D1 potentiator: enhances dopamine response at the human D1 receptor. P21728. HEK293 TREx D1 cells, calcium flux, dopamine EC20 potentiation. potentiation, % at 10 µM. 360,000 compounds, 0.036% hits; in the data active = potentiation above about 30%; note: 0% is about no effect
Target sequence (P21728 whole entry, looked up): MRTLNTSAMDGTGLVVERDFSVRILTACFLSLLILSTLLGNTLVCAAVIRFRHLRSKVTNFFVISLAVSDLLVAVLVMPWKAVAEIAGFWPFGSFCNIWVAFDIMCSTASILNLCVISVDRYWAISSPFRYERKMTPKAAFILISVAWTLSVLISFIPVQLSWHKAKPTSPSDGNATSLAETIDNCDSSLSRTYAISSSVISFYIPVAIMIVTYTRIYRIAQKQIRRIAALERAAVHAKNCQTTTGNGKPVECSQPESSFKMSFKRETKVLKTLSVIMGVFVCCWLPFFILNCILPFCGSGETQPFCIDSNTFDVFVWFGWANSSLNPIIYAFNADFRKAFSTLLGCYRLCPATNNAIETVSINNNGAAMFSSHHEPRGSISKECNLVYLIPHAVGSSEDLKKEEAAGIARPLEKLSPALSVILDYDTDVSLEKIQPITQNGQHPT
D1 ag: agonists of human D1 dopamine receptor | P21728 | HEK293 T-REx D1 cells, calcium flux, agonist mode | activation, % at 2 µM | 360,000 compounds, 1% hits | AID 504660; in the data active = activation above about 30%; note: 0% is about no effect
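Tetracycline-induced HEK293 TREx D1 cells, force-coupled to calcium signalling, were dye-loaded with a no-wash calcium kit. Compound was pin-added after a 10 s baseline. Fluorescence was read kinetically at 1 cycle/s for 180 s, with calcium rises flagged as agonism.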
DRD3 antagonist: blocks the human D3 dopamine receptor; D3R cells, DiscoveRx beta-arrestin luminescence, antagonist mode; active compounds read low; max response, negative = inhibition, %; 360,000 compounds, 2.5% hits; in the data active = max response below about -50%; inconclusive = no clear call, values can overlap the other calls; note: % is set by controls: 0 for no effect and ±100 for the full control effect
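Cells plated overnight at 1500 cells/well, then exposed to library compounds with dopamine controls for 90 minutes at 37 degrees C. DiscoveRx reagent added for 30–60 minutes at room temperature; luminescence read, quantitative HTS format.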
D1 antagonist: antagonists of human D1 dopamine receptor; P21728; HEK293 TREx D1 cells, calcium flux, dopamine EC80; active compounds read low; activity change, negative = inhibition, % at 10 µM; 360,000 compounds, 3.2% hits; in the data active = activity change below about -30%; note: % is set by controls: 0 for no effect and ±100 for the full control effect
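Tetracycline-induced HEK293 T-REx cells with force-coupled D1 receptor were loaded with a no-wash calcium dye. Compound was added after a 10 s baseline and read kinetically for 180 s; EC80 dopamine was then added and calcium flux followed another 180 s.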
D3 ag: activates the human D3 dopamine receptor; D3R DiscoveRx beta-arrestin cells, luminescence, 90 min; 410,000 compounds, 0.58% hits; max activation, %; P35462; in the data active = max activation above about 30%; note: 0% is about no effect
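Agonist-mode cell screen: cells plated at 1500/well and incubated overnight at 37 °C, then exposed to library compounds for 90 min at 37 °C. Detection reagent was added for 30–60 min at room temperature, and luminescence was read.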
* marks the source's active call; other numbers are inactive results; ? = inconclusive; . = no result given. Hits are enriched below; roughly 6% of the tested compounds scored in any of these assays.

SMILES	D1 potentiator	D1 ag	DRD3 antagonist	D1 antagonist	D3 ag
COC(=O)c1ccccc1NC(=O)c1nc(S(=O)(=O)Cc2ccccc2)ncc1Cl	-1.5	1.7	-77.4*	-19.1	-0.8
CC(C)Nc1ccc(C(CC(N)=O)NC(=O)c2ccc(Br)cc2)cc1[N+](=O)[O-] (configuration not stated)	-1.9	3.4	1.1	8.4	-12.0
Cc1cccc(C)c1OC(=O)CSc1nnc(CNC(=O)c2ccccc2)o1	-1.6	11.1	.	-18.4	-16.6
CCOC(=O)c1noc2ncnc(N3CCN(c4cccc(Cl)c4)CC3)c12	-3.1	3.3	.	3.0	-4.3
COc1ccc(-c2cc(C(F)(F)F)nc(SCCC(=O)Nc3cc(C)ccc3O)n2)cc1	-1.3	1.6	.	8.8	37.5*
CCS(=O)(=O)c1ncc(Cl)c(C(=O)Nc2ccc(C)cc2)n1	-10.2	7.2	-130.4*	-22.0	-19.9
O=C(CSc1ccccn1)Nc1ccc(Cl)c([N+](=O)[O-])c1	-4.8	7.5	-15.3	-33.7*	-0.6
Cc1ccc(N(CC(=O)NCCSc2ccccc2)S(=O)(=O)c2ccc(F)cc2)cc1	-1.9	18.7	.	-31.3*	-18.1
CSc1ccc(CCNC(=O)CN2C(=O)COc3ccc(S(=O)(=O)N4CCCC4)cc32)cc1	-4.1	4.3	.	-1.7	-4.8
CCOC(=O)C(=CNc1ccc(O)c(C(=O)OC)c1)C(=O)OCC	.	.	158.6	.	56.9*
Cc1ccc2cc3c(N)nn(C(=O)c4cccc(F)c4)c3nc2c1	0.8	2.3	.	-10.8	0.4
CCCNC(=O)c1ccc(N2CCC3(CC2)CC(c2ccccc2)=NO3)c([N+](=O)[O-])c1	-7.5	0.3	4.4	-8.3	5.5
COc1ccc(OC)c(NC(=O)C2CCN(Cc3cnn(-c4ccccc4)c3-n3cccc3)CC2)c1	2.8	3.0	-64.9*	6.7	-9.5
C=CS(=O)(=O)c1sc(Cl)c(N2CCOCC2)c1[N+](=O)[O-]	-6.3	1.1	-72.4*	-10.5	-15.8
COc1cc(OC)c2c(-c3ccccc3)cc(=O)oc2c1C(CC(=O)N1CCOCC1)c1ccc2c(c1)OCO2 (configuration not stated)	-4.8	4.6	14.3	-60.4*	4.8
COc1cccc(C2C(C(=O)Nc3ccccc3OC)=C(C)Nc3nc4ccccc4n32)c1 (configuration not stated)	4.0	-0.6	.	8.7	-2.3
Cc1n(N)c2ccccc2[n+]1CC(=O)c1ccccc1	-2.1	2.1	-81.8*	-3.8	-10.7
CC(=O)Cc1nsc(NC(=O)c2ccc(F)cc2)n1	-4.0	0.3	-9.9	-79.6*	-1.6
CCC1Nc2ncnc(N3CCCCC3)c2N(Cc2ccc(C)cc2)C1=O (configuration not stated)	.	.	?	.	-9.0
O=C(COC(=O)C1(c2ccccc2F)CCCC1)NCc1ccc2c(c1)OCO2	-7.0	10.8	5.2	-22.9	-12.2
CCN1C(=O)/C(=C\N2CCN(c3ccc(F)cc3)CC2)SC1=S	-4.9	1.9	57.7	-2.6	34.3*
Cn1c(/C=N/c2nc3ccccc3[nH]2)nc2ccccc21	-0.8	-1.4	7.8	5.3	5.2
CCOC(=O)CSc1nc2cc(OC)c(OC)cc2c2nc(-c3ccccc3)nn12	4.5	0.4	.	10.9	-3.8
COc1ccc(C)cc1NC(=O)CSc1ccc(-c2sc(C)nc2C)nn1	-1.5	10.0	21.8	-50.4*	10.8
COc1ccccc1C(C)NCC(=O)Nc1ccccc1C(F)(F)F (configuration not stated)	1.4	12.9	-56.6*	-4.8	-7.7
SMILES	D1 potentiator	D1 ag	DRD3 antagonist	D1 antagonist	D3 ag
CCOC(=O)c1c(-c2ccc(C)o2)csc1NC(=S)NC(=O)N(C)C	9.2	0.9	-55.0*	6.7	1.5
Cc1oc(-c2ccc(Cl)cc2)nc1CN1CCC(C(=O)NCCCN2CCN(c3cccc(Cl)c3)CC2)CC1	-3.4	48.9*	.	-45.1*	-25.6
O=C(NCCN1CCC(n2c(=O)[nH]c3ccccc32)CC1)c1cc(F)cc(F)c1	.	.	-101.1*	.	-11.4
CCC1CCCCN1CCCNC(=O)CCC(=O)N1CCOc2ccccc21 (configuration not stated)	0.4	5.0	-8.8	-30.2*	-2.9
O=C(CSc1nnnn1-c1cccc2c1CCCC2)N1CCCC1	-4.8	38.0*	2.9	2.7	-2.2
CC1CCN(c2ccc3nnc(CCC(=O)Nc4ccc(F)c(F)c4)n3n2)CC1	-7.5	1.3	2.4	-30.1*	-0.9
COc1ccc(CN2CC(=O)N(c3ccc(Cl)cc3)C2=S)cc1OC	-1.2	4.5	15.2	-4.9	17.4
O=C(NCCc1ccccc1)c1cc(-c2ccccc2)nc2n[nH]c(-c3ccccc3)c12	2.8	1.4	.	-3.4	-9.1
COCCOC1CCN(Cc2cn(Cc3ccccc3)nc2-c2cc3ccccc3o2)CC1	0.2	7.1	-19.3	7.7	-12.8

Compound activity: PubChem, National Center for Advancing Translational Sciences (NCATS)
